Drawing on PubChem BioAssay (NCATS), this text covers outcome, max response and Potency for 43 compounds.

The target in assay [1] is T1, Hexokinase-4 (Homo sapiens) + Glucokinase regulatory protein (Homo sapiens) (UniProt P35557+Q14397). The assay can be described thus: qHTS assay for inhibitors of recombinant human GCK-GKRP interaction: Diaphorase-coupled assay (AID 743205). In outline:
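A kinetic fluorescence read (Ex 525/Em 590 nm, every minute for 30 minutes) tracked resorufin from a G6PDH-diaphorase coupled GCK reaction. It contained 10 nM GST-GCK, 10 nM FLAG-GKRP, 5 mM glucose, 0.4 mM ATP in Hepes pH 7.6. Normalized to with/without-enzyme DMSO controls.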
Background: Quantitative high-throughput screening tests each substance at several concentrations.

Assay [2] addresses T1, Hexokinase-4 (Homo sapiens) + Glucokinase regulatory protein (Homo sapiens). Kind of assay: qHTS assay for inhibitors of recombinant human GCK-GKRP interaction: ADP-Glo assay (AID 743206).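 Further: plate controls were DMSO plus enzyme for no effect and no enzyme for full effect.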 In outline:
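GST-GCK and FLAG-GKRP (15 nM each in the dispensed mix, with 2 uM S6P) react with 0.4 mM ATP and 5 mM glucose (final) in Hepes pH 7.6 for 60 min at room temperature. ADP is measured by ADP-Glo luminescence.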

The target is the same in assay [3]. The assay can be described thus: qHTS assay for inhibitors of recombinant human GCK-GKRP interaction: HTRF assay (AID 743207).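 Further: 0% = DMSO with GCK present and -100% = DMSO wells lacking GCK.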 In outline: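 After 60 min equilibration at room temperature with anti-FLAG XL665 and anti-GST antibodies, FRET ratio (665/615 nm, excitation 320 nm) was read. Proteins: GST-GCK and FLAG-GKRP, each 5 nM, plus 2 uM S6P, pH 7.1 buffer; GCK-free wells define minimum signal.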

Assay [4] is described as follows: qHTS assay for cell viability of HEK293 cells (AID 743288). Further: nearly all actives have a fitted effect of over 50% in size. Further: potency means the concentration at half of the fitted maximal effect. On max response: on the % scale 0 is the no-effect control and ±100 the full control effect. The note with it: ATP luminescence (CellTiter-Glo), 18 h; max response: hits give low values. Summed up:
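Total intracellular ATP, measured with a luciferase-coupled reagent, indicates the number of viable HEK293 cells. Exposure to test chemicals lasts 18 h at 37 C in 1,536-well format at 2,000 cells/well.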

Assay [5] can be described thus: qHTS assay for cell viability of the p53RE-bla HCT-116 cell line (AID 743292). Further: on the % scale 0 is the no-effect control and ±100 the full control effect; nearly all actives have a fitted effect of over 55% in size. Summed up: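 ATP-based luminescence, 16 h compound exposure at 37 C, p53RE-bla HCT-116 cells at 4,000/well.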
The nature of assay [6]: qHTS Assay for Identifying Gametocytocidal Compounds (AID 743244). Further: potency means the concentration at half of the fitted maximal effect.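 On max response: on the % scale 0 is the no-effect control and ±100 the full control effect; actives lower the fluorescent signal which means gametocytes are killed.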 The conditions noted are these: P. falciparum 3D7 stage III-V gametocytes, alamarBlue, 72 h; max response: hits give low values. Summed up:
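P. falciparum 3D7 stage III–V gametocytes (20,000 cells/well) were exposed to compounds for 72 h at 37 °C, 5% CO2. AlamarBlue was then added for 24 h; decreased resorufin fluorescence (Ex 525/Em 598 nm) indicated loss of viability.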

The structures appear in SMILES notation. Several values for one entry are separate records, joined by “and”; a condition that tells them apart may be missing. Equal values may be shown once. Values without a mark were called inactive. Records with an inconclusive call do not appear. Activity calls are given as the source filed them. The call rests on the fitted dose curve; in most records, active means well fitted curve in the direction sought with a large enough effect; inconclusive means small, poorly fitted or top-dose-only effect, or another doubt; inactive means no such curve, though single readings can be large; an effect the other way counts as inactive or inconclusive. Where a SMILES comes first, the peptide text is derived from it. Bridges are numbered along the chain shown (N, C = ends). [ ]: non-standard residue; d: D form. The star is where a group is joined. ξ: configuration not given here. X1 = CC[C@@H](C)[C@@H](N)C1=N[C@H](C(=O)*)CS1; d(aIle) = CC[C@H](C)[C@@H](N)C(=O)O; d(aThr) = C[C@@H](O)[C@@H](N)C(=O)O; ξThr(3R) = C[C@@H](O)C(N)C(=O)O; X3 = CC[C@@H](C)CCCCC(=O)*; dOrn = NCCC[C@@H](N)C(=O)O; dDab = NCC[C@@H](N)C(=O)O

T1 sequence (P35557 whole entry, looked up): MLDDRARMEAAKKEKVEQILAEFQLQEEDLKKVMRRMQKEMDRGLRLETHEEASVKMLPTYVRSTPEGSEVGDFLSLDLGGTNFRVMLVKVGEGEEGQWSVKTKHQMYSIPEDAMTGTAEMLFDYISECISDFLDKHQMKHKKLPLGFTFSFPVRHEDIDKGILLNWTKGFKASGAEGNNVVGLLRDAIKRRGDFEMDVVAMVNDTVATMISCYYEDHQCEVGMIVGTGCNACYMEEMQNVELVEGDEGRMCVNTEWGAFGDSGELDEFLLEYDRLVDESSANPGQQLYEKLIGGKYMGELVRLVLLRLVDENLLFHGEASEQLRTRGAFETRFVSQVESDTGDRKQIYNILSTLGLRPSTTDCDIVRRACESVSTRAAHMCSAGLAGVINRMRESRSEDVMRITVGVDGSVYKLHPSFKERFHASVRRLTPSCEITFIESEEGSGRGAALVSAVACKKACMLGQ
T1 sequence (Q14397 whole entry, looked up): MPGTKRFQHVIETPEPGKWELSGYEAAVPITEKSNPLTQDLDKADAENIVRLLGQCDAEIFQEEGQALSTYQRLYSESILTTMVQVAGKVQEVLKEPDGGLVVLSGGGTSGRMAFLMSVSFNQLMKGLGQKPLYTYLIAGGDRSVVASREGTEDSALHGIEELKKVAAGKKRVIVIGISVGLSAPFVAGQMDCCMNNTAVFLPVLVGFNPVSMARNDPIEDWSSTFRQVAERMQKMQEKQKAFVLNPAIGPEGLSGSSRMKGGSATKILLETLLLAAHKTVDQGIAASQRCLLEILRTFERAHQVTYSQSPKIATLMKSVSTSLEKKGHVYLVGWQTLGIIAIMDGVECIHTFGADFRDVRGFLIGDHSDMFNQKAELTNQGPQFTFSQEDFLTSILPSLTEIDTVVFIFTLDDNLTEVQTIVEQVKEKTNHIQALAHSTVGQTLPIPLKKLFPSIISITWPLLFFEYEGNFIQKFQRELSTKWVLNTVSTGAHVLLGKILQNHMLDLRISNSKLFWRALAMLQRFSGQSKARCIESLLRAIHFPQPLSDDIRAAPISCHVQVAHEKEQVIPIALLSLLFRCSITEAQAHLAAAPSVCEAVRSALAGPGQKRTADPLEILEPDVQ

Take `Oc1ccc(/C=C/c2cc(O)cc(O)c2)cc1`: the outcome in assay [1], in assay [2], in assay [3] and in assay [5] was inactive. The max response in assay [4] is -22.7% and -15%.
As for `CCC(=O)OC(OP(=O)(CCCCc1ccccc1)CC(=O)N1C[C@H](C2CCCCC2)C[C@H]1C(=O)O)C(C)C` (stereo not given in full), the max response in assay [6] is 15.3%.
On to `CC(=O)Nc1ccc(OC(C)=O)cc1`, for which the max response in assay [6] is -5.2%.
On the same count and under the same terms, under `CCOC(=O)[C@H](CS)NCCN[C@@H](CS)C(=O)OCC` stands 2.46%; under `CCCCC/C=C\CCC(=O)N[C@H]1[C@H](Oc2c3cc4cc2Oc2ccc(cc2Cl)[C@@H](O[C@@H]2O[C@H](CO)[C@@H](O)[C@H](O)[C@H]2NC(C)=O)[C@@H]2NC(=O)[C@H](NC(=O)[C@@H]4NC(=O)[C@H]4NC(=O)[C@@H](Cc5ccc(c(Cl)c5)O3)NC(=O)[C@H](N)c3ccc(O)c(c3)Oc3cc(O)cc4c3)c3ccc(O)c(c3)-c3c(O[C@H]4O[C@H](CO)[C@@H](O)[C@H](O)[C@@H]4O)cc(O)cc3[C@@H](C(=O)O)NC2=O)O[C@H](CO)[C@@H](O)[C@@H]1O`, -6.11%; under `CC(C)c1ncc([N+](=O)[O-])n1C`, 3.27%.
On the same count and under the same terms, then `c1ccc2cc(C3=NCCN3)ccc2c1`, with 5.29%.
Still for that read-out and setting: then `CC(C)OC(=O)Nc1ccc2nc(-c3cscn3)[nH]c2c1`, with -0.783%.
`O=C1C2CC3CC1CC(O)(C3)C2`: the max response in assay [6] is 6.58%.
Still for that read-out and setting: under `CC(C)C[C@H](NC(=O)[C@@H](COC(C)(C)C)NC(=O)[C@H](Cc1ccc(O)cc1)NC(=O)[C@H](CO)NC(=O)[C@H](Cc1c[nH]c2ccccc12)NC(=O)[C@H](Cc1cnc[nH]1)NC(=O)[C@@H]1CCC(=O)N1)C(=O)N[C@@H](CCCN=C(N)N)C(=O)N1CCC[C@H]1C(=O)NNC(N)=O` stands 16.2% and -4.65%; under `CC(C)CCC[C@@H](C)[C@H]1CC[C@H]2[C@@H]3CC[C@@H]4C[C@H](O)CC[C@]4(C)[C@H]3CC[C@]12C`, -3.57%; under `CS(=O)(=O)OCC(O)C(O)COS(C)(=O)=O` (stereo not given), -2.1%.
On the same count and under the same terms, under `COC(=O)[C@@H](N)CS` stands 0.957%.
On the same count and under the same terms, then `CN1C(C(=O)Nc2ccccn2)C(=O)c2sc(Cl)cc2S1(=O)=O` (stereo not given), with 11.6%.
As for `CC(C)=CCC/C(C)=C/CC/C(C)=C/CC/C(C)=C/CC1=C(C)C(=O)c2ccccc2C1=O`, the Potency in assay [6] is 7.94 µM (active).
On to `NCC[C@H](O)C(=O)N[C@@H]1C[C@H](N)[C@@H](O[C@H]2O[C@H](CN)CC[C@H]2N)[C@H](O)[C@H]1O[C@H]1O[C@H](CO)[C@@H](O)[C@H](N)[C@H]1O`, for which the max response in assay [6] was -1.8%.
Take `C[C@@H]1C/C=C/C=C/C=C/C=C/[C@H](O[C@@H]2O[C@H](C)[C@@H](O)[C@H](N)[C@@H]2O)C[C@@H]2O[C@](O)(C[C@@H](O)C[C@H]3O[C@@H]3/C=C/C(=O)O1)C[C@H](O)[C@H]2C(=O)O`: the max response in assay [6] is 15.6%.
On the same count and under the same terms, then `O=C(O)COc1ccc(CCNS(=O)(=O)c2ccccc2)s1`, with -5.07%.
Still for that read-out and setting: under `CCC(O)c1ccccc1` (stereo not given) stands 11%.
The same measure, in the same setting: under `C=CC1=C(C(=O)O)N2C(=O)[C@@H](NC(=O)/C(=N/OCC(=O)O)c3csc(N)n3)[C@H]2SC1` (stereo in doubt) stands -1.34%.
Consider `CN1CCc2c(c3ccccc3n2Cc2ccccc2)C1`, for which the max response in assay [6] was 9.99%.
On the same count and under the same terms, then `CCc1ccc(S(=O)(=O)O)cc1`, with -6.98%; and `C=C1[C@H](CO)[C@@H](O)C[C@@H]1n1cnc2c(=O)[nH]c(N)nc21`, with 18.1%.
Still for that read-out and setting: under `CCCc1nc(C(C)(C)O)c(C(=O)OCc2oc(=O)oc2C)n1Cc1ccc(-c2ccccc2-c2nn[nH]n2)cc1` stands 48.2%.
The same measure, in the same setting: under `CN1CCN(C(c2ccccc2)c2ccc(Cl)cc2)CC1` (stereo not given) stands 1.98%; under `CCN(CC)CCOC[C@H]1O[C@@H](O)[C@H](OCCN(CC)CC)[C@@H](O)[C@@H]1O`, 6.01%.
Turning to `NC(N)=NCC1COC2(CCCCC2)O1` (stereo not given), in assay [6], the max response is 9.74%.
With `CC(=O)Oc1cccc(C(=O)O)c1OC(C)=O`, the max response in assay [6] is 10.1%.
Still for that read-out and setting: then `CC[C@@H](C)[C@@H](N)C1=N[C@H](C(=O)N[C@@H](CC(C)C)C(=O)N[C@@H](CCC(=O)O)C(=O)N[C@@H](C(=O)N[C@@H]2CCCCNC(=O)[C@@H](CC(N)=O)NC(=O)[C@@H](CC(=O)O)NC(=O)[C@@H](Cc3cnc[nH]3)NC(=O)[C@@H](Cc3ccccc3)NC(=O)[C@@H]([C@H](C)CC)NC(=O)[C@@H](CCCN)NC2=O)[C@@H](C)CC)CS1` (X1-LE[d(aIle)][dK][dOrn][dI][dF][dH][dD][dN]; lactam 4-C), with 17.8% and -1.65%; and `O[C@@H]([C@H](O)[C@H](O)CBr)[C@H](O)CBr`, with -5.26%; and `CC(C)(C)NCC(O)CSc1nc(-c2ccc(C(N)=O)s2)cs1` (stereo not given), with 20.6%.
The same measure, in the same setting: then `c1ccc2c(c1)OCC(CN1CCCCC1)O2` (stereo not given), with -2.04%; and `CC1CC(OC(=O)C(O)c2ccccc2)CC(C)(C)C1` (stereo not given), with 25%; and `[O]=[Bi][O][Bi]=[O]`, with 11.3%.
With `CC[C@@H](C)CCCCC(=O)N[C@H](CCN)C(=O)N[C@@H](C(=O)N[C@H](CCN)C(=O)N[C@@H]1CCNC(=O)C([C@@H](C)O)NC(=O)[C@@H](CCN)NC(=O)[C@@H](CCN)NC(=O)[C@@H](CC(C)C)NC(=O)[C@@H](Cc2ccccc2)NC(=O)[C@@H](CCN)NC1=O)[C@@H](C)O` (stereo partly drawn) (X3-[dDab][d(aThr)][dDab][dDab][dDab][dF][dL][dDab][dDab][ξThr(3R)]; lactam 4-C), the max response in assay [6] is 13.9%.
With `C[C@@H](O)[C@H]1C(=O)N2C(C(=O)[O-])=C(SC3Cn4cnc[n+]4C3)[C@H](C)[C@H]12` (stereo not given in full), in assay [6], the max response was -4.53%.
The same measure, in the same setting: under `CO[C@H]1C=CO[C@@]2(C)Oc3c(C)c(O)c4c(O)c(cc(O)c4c3C2=O)NC(=O)/C(C)=C\C=C/[C@H](C)[C@H](O)[C@@H](C)[C@@H](O)[C@@H](C)[C@H](OC(C)=O)[C@@H]1C` stands -6.86%; under `CO/N=C(\C(=O)N[C@@H]1C(=O)N2C(C(=O)O)=CCS[C@H]12)c1csc(N)n1`, 5.71%; under `CCOC(=O)Cc1ccc(-c2ccccc2)cc1`, -12.4%.
With `C[C@H]1O[C@@H](O[C@H]2[C@@H](O)C[C@H](O[C@H]3[C@@H](O)C[C@H](O[C@H]4CC[C@@]5(C)[C@H](CC[C@@H]6[C@@H]5C[C@@H](O)[C@]5(C)[C@@H](C7=CC(=O)OC7)CC[C@]65O)C4)O[C@@H]3C)O[C@@H]2C)C[C@H](O)[C@@H]1O`, in assay [6], the max response was -13.6%. Moreover, the Potency in assay [4] was 126 nM (active) and 50.1 nM (active).
As to `Cc1c(O)c(=O)ccn1C`, in assay [6], the max response was 2.04%.
On to `CCCCC`, for which the results for the max response in assay [6] and in assay [4] were 2.54% and -0.392%, respectively. In addition, in assay [5], the compound was classed as inactive.
In the case of `CCCOc1cc(N)ccc1C(=O)OCCN(CC)CC`, the max response in assay [6] is -20.2%.
